The record followed here is PubChem BioAssay (NCATS).

“And” between values parts separate entries of the source, which are not always exact repeats. Equal entries are not always repeated. Records with an inconclusive call do not appear. The source holds several records for some structures; these can differ, active in one and inactive in another. The source made the active and inactive calls. Unless noted, the call rests on the fitted dose curve; in most records, active means well fitted curve in the direction sought with a large enough effect; inconclusive means small, poorly fitted or top-dose-only effect, or another doubt; inactive means no such curve, though single readings can be large; an effect the other way counts as inactive or inconclusive.

For test [1], the target named is Cellular tumor antigen p53 (Homo sapiens) (UniProt P04637). Put plainly: Primary qHTS for small molecule compounds that upregulate eGFP-tagged delta133p53alpha (in C-terminal) cells. (AID 2060324). Further: potency means the concentration at half of the fitted maximal effect. The note with it: NCI-H358 delta133p53alpha-eGFP (C-terminal tag), GFP fluorescence imaging, 24 h; series mostly up to 57.5 µM. In outline:
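In this qHTS, GFP-tagged delta133p53alpha levels are measured in fixed NCI-H358 cells after 24 h compound exposure at 37 °C. The cells are pre-induced with 100 ng/ml doxycycline, and signal is normalized to DMSO-treated wells as 0%.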
A general note: Quantitative high-throughput screening tests each substance at several concentrations.

In test [2] the target is Aldehyde dehydrogenase, mitochondrial (Homo sapiens) (UniProt P05091). Put plainly: qHTS for Inhibitors of the Aldehyde Dehydrogenase Family (ALDH2) Validation screens (AID 2061302; active means well fitted inhibition curve with a large enough effect; title and protocol of this record describe different tests). The note with it: ALDH inhibition qHTS; series mostly up to 42.6 µM.
Test [3] addresses Retinaldehyde dehydrogenase 3 (Homo sapiens) (UniProt P47895). Kind of test: qHTS for Inhibitors of the Aldehyde Dehydrogenase Family (ALDH1A3) Validation screen (AID 2061312). Further: nearly all actives have a fitted effect of over 45% in size. As to conditions: ALDH1A3 enzyme inhibition qHTS validation, fluorescence; series mostly up to 42.4 µM.
Test [4] addresses Aldehyde dehydrogenase, mitochondrial (Homo sapiens) (UniProt P05091). Put plainly: qHTS for Inhibitors of the Aldehyde Dehydrogenase Family (ALDH2) Confirmatory screens (AID 2061303; active means well fitted inhibition curve with a large enough effect; title and protocol of this record describe different tests; further: nearly all actives have a fitted effect of over 45% in size). The note with it: ALDH inhibition qHTS; series mostly up to 45.4 µM.
A short description of test [5]: qHTS for Inhibitors of the Aldehyde Dehydrogenase Family (ALDH1A2, ALDH1A3, ALDH2, ALDH3A1) (AID 2061307). Further: nearly all actives have a fitted effect of over 50% in size. On Potency: test system not described further here; potency means the concentration at half of the fitted maximal effect. The note with it: ALDH inhibition qHTS; series mostly up to 50.3 µM.
The target of test [6] is Retinaldehyde dehydrogenase 3 (Homo sapiens) (UniProt P47895). Kind of test: qHTS for Inhibitors of the Aldehyde Dehydrogenase Family (ALDH1A3) Confirmatory screens (AID 2061311). Further: nearly all actives have a fitted effect of over 60% in size. Further: potency means the concentration at half of the fitted maximal effect. The note with it: ALDH inhibition qHTS; series mostly up to 46 µM.
Test [7] addresses Retinal dehydrogenase 2 (Homo sapiens) (UniProt O94788). Kind of test: qHTS for Inhibitors of the Aldehyde Dehydrogenase Family (ALDH1A2) Confirmation screens (AID 2061314). Further: nearly all actives have a fitted effect of over 65% in size. Further: potency means the concentration at half of the fitted maximal effect. As to conditions: ALDH1A2 enzyme inhibition qHTS confirmation; series mostly up to 45.9 µM.
The target in test [8] is Aldehyde dehydrogenase, mitochondrial (Homo sapiens) (UniProt P05091). Kind of test: qHTS for Inhibitors of the Aldehyde Dehydrogenase Family (ALDH2) Primary screen (AID 2061308). Further: nearly all actives have a fitted effect of over 55% in size. As to conditions: ALDH2 enzyme inhibition qHTS, 1536-well; series mostly up to 56 µM.
The target in test [9] is Retinaldehyde dehydrogenase 3 (Homo sapiens) (UniProt P47895). Put plainly: qHTS for Inhibitors of the Aldehyde Dehydrogenase Family (ALDH1A3) Primary screen (AID 2061315). The note with it: ALDH inhibition qHTS; series mostly up to 56 µM.
A short description of test [10]: BET inhibitor-based combinations targeting novel dependencies in MECOM-rearranged (r) AML: SET-2 cell line (AID 2202231). Further: potency means the concentration at half of the fitted maximal effect; nearly all actives have a fitted effect of over 35% in size. As to conditions: SET-2 AML cells viability, CellTiter-Glo luminescence, 48 h; viability: stronger effect = lower value, concentration not given here. In outline: (§1)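 Here, 11-point titrations of each agent were applied to 500 seeded cells and incubated 48 hr; CellTiter-Glo signal, scaled against DMSO and empty wells, was integrated as AUC, then Z-scored within the individual line.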
Background: In ATP-based viability assays light output follows the ATP content of the culture.

The nature of test [11]: BET inhibitor-based combinations targeting novel dependencies in MECOM-rearranged (r) AML: HNT-34 cell line (AID 2202234). Further: potency means the concentration at half of the fitted maximal effect; nearly all actives have a fitted effect of over 35% in size. The note with it: HNT-34 AML viability, CellTiter-Glo luminescence, 48 h; series mostly up to 46 µM. Put shortly:
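Normalized to DMSO and empty-well controls, the luminescence data from CellTiter-Glo after 48 hr drug exposure were fitted across 11 concentrations. Reported metrics are area under the dose-response curve and its Z-transformed form.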

Test [12] is described as follows: BET inhibitor-based combinations targeting novel dependencies in MECOM-rearranged (r) AML: AML-194 cell line (AID 2202237; further: potency means the concentration at half of the fitted maximal effect; nearly all actives have a fitted effect of over 40% in size). As to conditions: AML-194 (MECOM-r AML) viability, CellTiter-Glo, 48 h; series mostly up to 46 µM. In outline:
as §1

Test [13] concerns the target Aldehyde dehydrogenase 1A1 (Homo sapiens) (UniProt P00352). Kind of test: qHTS for Inhibitors of the Aldehyde Dehydrogenase Family (ALDH1A1) Confirmatory screens (AID 2061316). Further: potency means the concentration at half of the fitted maximal effect; nearly all actives have a fitted effect of over 65% in size. The note with it: ALDH inhibition qHTS; series mostly up to 47.3 µM.

Chain of Cellular tumor antigen p53 (Homo sapiens) (P04637 whole entry, looked up): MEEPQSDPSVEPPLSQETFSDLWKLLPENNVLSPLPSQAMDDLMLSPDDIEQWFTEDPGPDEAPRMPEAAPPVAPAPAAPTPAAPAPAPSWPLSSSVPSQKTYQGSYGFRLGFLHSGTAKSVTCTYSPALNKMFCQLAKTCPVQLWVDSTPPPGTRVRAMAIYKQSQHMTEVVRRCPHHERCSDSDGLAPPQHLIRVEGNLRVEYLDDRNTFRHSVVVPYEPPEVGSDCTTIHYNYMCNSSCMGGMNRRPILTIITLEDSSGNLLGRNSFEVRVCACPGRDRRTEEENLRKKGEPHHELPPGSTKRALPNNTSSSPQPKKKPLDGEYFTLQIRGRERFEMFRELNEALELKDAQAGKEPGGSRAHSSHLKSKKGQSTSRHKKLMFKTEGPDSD

On to `CC(=O)NBr`, for which the Potency entry in [1], in test [2] and in test [3] was “inactive” each time.

For the compound `NNC(N)=O`, the Potency result in [2] was “inactive”.

On to `CC1(C(=O)O)C2CCC(O2)C1(C)C(=O)O` (stereo unspecified), for which the Potency entry in [2] and in [3] was “inactive” in each case.

`CN1CC[C@@]2(C)c3cc(OC(=O)Nc4ccccc4)ccc3N(C)[C@@H]12`: the Potency result in test [1] and in [4] was “inactive” each time. In addition, the Potency is 8.96 µM (active) in [5]; “inactive and 7.98 µM (active)” in [6]; “inactive and 5.65 µM (active)” in test [7].

Turning to `C[C@@H]1O[C@@H](O[C@H]2C[C@@H](O)[C@]3(CO)[C@H]4[C@H](O)C[C@]5(C)[C@@H](C6=CC(=O)OC6)CC[C@]5(O)[C@@H]4CC[C@]3(O)C2)[C@H](O)[C@H](O)[C@H]1O`, the Potency result in test [2], in [8], in [3] and in [9] was “inactive” throughout. The figures for the Potency in test [10], in test [11] and in test [12] were 0.0742 µM (active), 0.0934 µM (active) and 0.0468 µM (active), respectively.

As to `NC(N)=NOCCC(N)C(=O)O` (stereo unspecified), the Potency entry in test [1], in test [2] and in [3] was “inactive” each time.

Turning to `NC(=O)COc1c(F)cc(SCCNS(=O)(=O)c2ccccc2)cc1F`, the Potency result in test [2], in test [4] and in [3] was “inactive” each time. Besides, the Potency is 11.3 µM (active) in test [5] and 14.2 µM (active) in test [13].

For the compound `Cc1c2ccncc2c(C)c2c1[nH]c1ccccc12`, in test [1], the Potency was 30.1 µM (active). The Potency entry in test [2] and in test [3] was “inactive” in each case.

As for `C[N+]1(C)C2CCC1CC(OC(=O)C(CO)c1ccccc1)C2` (stereo unspecified), the Potency entry in test [1], in test [2] and in test [3] was “inactive” throughout.

In the case of `CCCN1CCC[C@@H]2Cc3nc(N)ncc3C[C@H]21`, the Potency result in test [1], in test [2], in test [4] and in test [5] was “inactive” throughout.

On to `CC(C)Oc1cccnc1N(C)C1CCN(Cc2ccccc2)CC1`, for which the Potency entry in test [1], in test [2] and in test [3] was “inactive” throughout.

On to `Ic1ccccc1CNC1C2CCN(CC2)C1C(c1ccccc1)c1ccccc1` (stereo unspecified), for which the Potency entry in test [2] and in test [3] was “inactive” in each case.
